Screens as filed in PubChem.
MEP2 TOR yeast: modulators of MEP2-GFP levels in yeast, primary screen, S. cerevisiae, multiplex flow cytometry, MLPCN library | hit rate 0.51% among 330,000 | GFP response vs DMSO, % at 10 µM | S. cerevisiae MEP2-GFP strain, 3 h; 100% = DMSO control level | AID 2016, 2009;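 active = GFP response versus DMSO above a set limit, roughly screen mean plus 3 SD, cut at about 180% in these data; inconclusive = fewer than 70 cells counted for a yeast strain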;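 also: median GFP fluorescence of the barcode-gated MEP2-GFP cells per well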
RPL19A-GFP yeast: RPL19A-GFP expression modulators in yeast, primary screen, cell-based, S. cerevisiae, multiplex flow cytometry, MLPCN | S. cerevisiae RPL19A-GFP strain, 3 h; hits give low values | percent response vs DMSO, % at 10 µM | hit rate 0.3% among 330,000 | AID 2025, 2009;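 active = percent response vs DMSO below 50%; inconclusive = fewer than 70 events counted for the yeast strain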;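 also: median channel GFP fluorescence of the barcoded RPL19A-GFP strain; ratio of sample median GFP to plate DMSO average so 100% = DMSO; lower means less RPL19A-GFP as with rapamycin TOR inhibition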
AGP1-GFP MLPCN: modulators of AGP1-GFP expression in yeast TOR pathway, primary screen, cell-based, multiplex flow cytometry, S. cerevisiae, MLPCN library | GFP response vs DMSO, % at 10 µM | 3 h; GFP as percent of DMSO wells | hit rate 0.02% among 320,000;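 active = GFP response relative to DMSO above a set limit, near screen average plus 3 SD, cut at about 150% in these data; inconclusive = fewer than 70 cells counted for the yeast strain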;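 also: median GFP channel fluorescence of the gated AGP1 strain per well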
LAP4 TOR yeast: modulators of LAP4-GFP expression in yeast, primary screen, S. cerevisiae, multiplex flow cytometry, MLPCN library | 3 h; median GFP as percent of DMSO wells | hit rate 0.34% among 320,000 | GFP response vs DMSO, % at 10 µM | AID 2023, 2009;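 active = GFP response vs DMSO above a set limit, about the screen mean plus 3 SD, cut at about 150% in these data; inconclusive = under 70 cell events counted for the yeast strain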
CIT2-GFP yeast: modulators of CIT2-GFP expression in yeast, primary screen, S. cerevisiae, GFP fusion, multiplex flow cytometry, MLPCN library | GFP response vs DMSO, % at 10 µM | hit rate 0.065% among 320,000 | S. cerevisiae CIT2-GFP strain, 3 h; 100 means same as DMSO wells;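 active = GFP response relative to DMSO above a set limit, near the screen mean plus 3 SD, cut at about 150% in these data; inconclusive = Fewer than 70 cells measured for a yeast strain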;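 also: ratio of well median GFP fluorescence to mean of DMSO wells on the plate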
An asterisk follows results filed as active; ? = inconclusive; . = not tested or not shown; [ ] = dose if it differs, or a comment. The list is not random: actives were taken first. Their share in the collection is about 0.93%.

SMILES	MEP2 TOR yeast	RPL19A-GFP yeast	AGP1-GFP MLPCN	LAP4 TOR yeast	CIT2-GFP yeast
O=C(N/N=C/c1c[nH]c2ccccc12)c1sc2ccccc2c1Cl	99.2	102.8	99.0	89.6	100.7
Clc1ccc(Oc2nc3ccccc3n3cccc23)cc1	231.6*[may fluoresce violet]	64.3	.	112.1	?
COc1ccc(NC(=O)Nc2ccc(O)c3ccccc23)cc1	419.8*[may fluoresce violet]	52.0	19.0	98.1	?
Cc1cc(S(=O)(=O)NCc2ccccc2)ccc1OCC(=O)NCc1cccnc1	224.0*[may fluoresce violet]	45.5*[may fluoresce violet]	?	94.5	?
N#CCCN(CCC#N)C(=O)C1c2ccccc2Oc2ccccc21	102.5	102.2	83.0	75.8	113.1
CSCC[C@H](NS(=O)(=O)c1ccc(C)cc1)C(=O)N1CCC(C(=O)N[C@@H](Cc2ccc(O)cc2)C(=O)O)CC1	103.9	98.5	106.9	107.6	107.5
CSc1nnnn1-c1ccc(Cl)cc1	99.7	98.7	84.2	87.6	98.6
Cc1nnc(SCCn2c(N3CCN(C)CC3)nc3c2c(=O)[nH]c(=O)n3C)s1	184.3*[may fluoresce violet]	64.8	20.1	95.0	?
O=c1[nH]c(NCCO)c(N=Cc2ccccc2)c(=O)[nH]1	213.4*[may fluoresce violet]	64.3	?	111.7	?
Cc1ccccc1/C=C/C(=O)c1ccc([N+](=O)[O-])o1	165.5	67.2	16.0	222.4*[may fluoresce violet]	?
CC(C)N(C(=O)CN1CCN(C(=O)C2COc3ccccc3O2)CC1)C(C)C (stereo unspecified)	102.2	99.5	102.3	100.0	99.5
O=C(CSc1nnc(NC(=O)c2ccc3c(c2)OCO3)s1)NCc1ccco1	282.6*[may fluoresce violet]	46.8*[may fluoresce violet]	?	77.0	?
CCC(=O)OC1(C)C(=O)C=C2C=C(c3ccc(C#N)cc3)OC=C2C1=O (stereo unspecified)	188.6*[may fluoresce violet]	96.4	11.4	110.3	?
COc1ccc(-c2ccc(SCC(=O)N3c4ccccc4CC3C)nn2)cc1OC (stereo unspecified)	183.1*	109.2	107.8	163.4*	145.0
N/C(Cc1ccc(Cl)cc1)=N\OC(=O)c1ccc2ccccc2c1	107.5	106.8	102.5	98.3	102.4
Clc1ccc(-n2nnnc2-c2ccccc2)cc1	97.0	104.0	102.5	100.9	116.5
CC(NC(=O)c1c(Cl)cnn1C)C1CCCO1 (stereo unspecified)	104.2	118.3	100.1	102.0	108.8
COc1ccccc1NC(=O)CCCCCN1C(=O)c2cccc([N+](=O)[O-])c2C1=O	109.9	103.1	98.7	95.5	104.3
O=C(CNC(=O)COc1ccccc1)NCc1cccnc1	85.0	90.8	90.2	78.9	92.0
CC(C)NC(=O)Cn1nnc(-c2cccc(NC(=O)c3ccccc3F)c2)n1	600.0*[may fluoresce violet]	44.9*[may fluoresce violet]	18.8	102.7	?
O=C(Nc1ccc([N+](=O)[O-])cc1)c1ccccc1F	103.4	105.6	97.2	91.3	98.8
Oc1ccc(F)c2cccnc12	103.1	97.8	99.8	100.1	107.9
CC(=O)c1ccc(N2CCN(C(=O)C(=O)c3cn(CC(=O)N4CCCCCC4)c4ccccc34)CC2)cc1	100.6	104.5	97.9	86.5	107.9
COc1ccc(C2(CNC(C)=O)CCCC2)cc1OC	99.8	99.4	105.1	105.5	104.4
COC1=C(Nc2ccccc2OC)C(=O)c2ccccc2C1=O	98.0	97.8	99.8	108.7	90.6
SMILES	MEP2 TOR yeast	RPL19A-GFP yeast	AGP1-GFP MLPCN	LAP4 TOR yeast	CIT2-GFP yeast
COc1ccc(C2(CNC(=O)c3ccccc3)CCCC2)cc1OC	613.9*[may fluoresce violet]	36.7*[may fluoresce violet]	?	85.7	?
O=C(NCC1CCCO1)C1CC(=O)N(c2cccc(Cl)c2)C1 (stereo unspecified)	96.6	98.9	99.5	93.8	103.0
COc1ccc(C2(C)NC(=O)N(CC(=O)NC3CC3)C2=O)cc1 (stereo unspecified)	100.1	101.8	100.7	95.3	101.3
O=C(CSc1nnc(NC(=O)c2ccccc2)s1)NCc1ccco1	99.0	95.5	99.5	98.9	96.7
CCN(CC)c1ccc(/C=C2\SC(=O)N(C(C)C)C2=O)o1	110.3	89.1	90.8	256.4*	93.7
COc1cccc(Nc2nc(N)c([N+](=O)[O-])c(N3CCOCC3)n2)c1	214.1*[may fluoresce violet]	52.7	16.9	71.0	?
CC(C)(Oc1ccc(Cl)cc1)C(=O)NCc1ccc(S(N)(=O)=O)cc1	243.8*[may fluoresce violet]	52.0	16.4	68.3	?
Cc1ccc2nc(Nc3ccc(C)c(Cl)c3)c3nncn3c2c1	106.2	93.8	89.0	99.2	89.1
CCOc1ccc(S(=O)(=O)N2CCCCC2)cc1NC(=O)CN1C(=O)NC(C)(C2CC2)C1=O (stereo unspecified)	106.2	99.3	98.8	98.8	101.7
CC1(C)Cc2c(sc(NC(=O)c3ccc(C(=O)c4ccccc4)cc3)c2C#N)C(C)(C)N1	97.2	97.2	96.5	104.0	92.3
Cn1c(CCC(=O)OCC(=O)NCC(F)(F)F)nc(=O)c2ccccc21	188.6*[may fluoresce violet]	18.8*[may fluoresce violet]	?	110.8	?
CCc1ccc(NC(=S)Nc2ccc3[nH]c(=O)[nH]c3c2)cc1	106.2	100.2	105.5	101.9	100.3
CCOC(=O)C1=C(Cc2ccc(Cl)cc2)C(=O)c2ccccc2C1=O	106.0	94.1	66.8	189.7*	81.1
O=C(NNC1=NCCC1)c1cccc(Br)c1	125.7	88.6	126.7	173.8*	91.3
CC/C(=C\c1oc2cc3ccccc3cc2[n+]1CC)Nc1ccccc1	629.4*[may fluoresce violet]	81.7	43.3	256.7*[may fluoresce violet]	?
CC(C)COc1nc2ccccc2nc1C(C#N)C(=O)NC1CCCCC1 (stereo unspecified)	307.1*[may fluoresce violet]	.	29.6	88.2	?
Cc1cccc(NC(=O)CN2C(=O)N/C(=C\c3ccc(-c4cccc(C(=O)O)c4)o3)C2=O)c1	215.3*[may fluoresce violet]	42.8*[may fluoresce violet]	?	83.7	?
CC(C)(C)C1=CC=C(C(C)(C)C)C(=O)C1=O	91.3	97.2	91.9	174.9*	95.0
Cc1c(C(=O)N2CCCCCC2)nnn1-c1nonc1N	182.1*[may fluoresce violet]	64.3	.	85.5	?
CCOC(=O)N1CCN(C(=O)c2ccc3c(c2)N(Cc2cccc(Cl)c2)C(=O)c2ccccc2S3=O)CC1 (stereo unspecified)	106.5	106.9	108.7	104.8	107.7
CN(C)S(=O)(=O)c1ccc(C(=O)/C=C/c2cccnc2)cc1	265.7*[may fluoresce violet]	62.6	?	82.3	?
COc1ccc(OC)c(C2=Nn3c(nnc3-c3ccncc3)SC2)c1	264.6*[may fluoresce violet]	42.9*[may fluoresce violet]	?	77.3	?
